Measurements reported in PubChem BioAssay AID589 (National Center for Advancing Translational Sciences (NCATS), 2007).
In all, about 59,000 compounds went through this assay and about 6,200 (11%) were called active. Not shown: some 9% with an inconclusive outcome. This is one part of a sample in which actives are shown more often than they occur. Rule as the data show it: active = max dye-equivalent concentration above about 10 nM; inconclusive = mostly about 1.1 nM to 9.6 nM; inactive = weaker than that.

Assay: qHTS Assay for Spectroscopic Profiling in 4-MU Spectral Region
Settings: compound autofluorescence, 340/450 nm, 4-MU equivalents; hits give high values
Method in brief: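 Intrinsic fluorescence at 340/450 nm (ex/em) was read after 15 min at room temperature in pH 8.0, 100 mM Tris. Each compound concentration expressed as 4-MU-equivalent concentration from a six-point 4-MU standard series on each plate.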

Structure (SMILES)	max dye-equivalent concentration
COc1ccc(CCN(Cc2cc3cccc(C)c3[nH]c2=O)C(=O)N2CCCC2)cc1OC	inactive
Cc1cc(C)n(-c2nc(SCC(=O)N3CCCC3)c3c4c(sc3n2)CCCC4)n1	inactive
O=C(OC(C(=O)NC1CCCC1)c1ccc(F)cc1)c1ccno1 (stereo not given)	inactive
Cc1cnc(CNc2ncncc2-c2ccccc2Cl)cn1	inactive
Cc1cc(C)c(C#N)c(SCS(=O)c2ccc(C(C)(C)C)cc2)n1 (stereo not given)	inactive
CC(=O)N(Cc1cccs1)C1CCOC(C)(C)C1 (stereo not given)	inactive
COc1ccc(NC(=O)N2CC3(CCN(C(C)=O)CC3)C2)cc1	inactive
O=C(Nc1cccc(NC(=O)N2CCN(c3ccccc3)CC2)c1)N1CCN(c2ccccc2)CC1	inactive
O=C(Oc1ccc(-c2nc(-c3ccccn3)no2)cc1)c1ccccc1	inactive
CCOc1cc(C(=O)N2CCc3cc(OC)c(OC)cc3C2)ccc1OC(F)F	inactive
O=C(OCCN1CCOCC1)C1(c2ccccc2)CCCCC1	inactive
CCOC(=O)c1sc2nc(CSCC(=O)OCc3ccc(C(=O)OC)o3)[nH]c(=O)c2c1C	inactive
Cc1ccc(C(=O)N(CN2CCCC2=O)c2ccc(F)cc2)cc1	inactive
O=S(=O)(NCc1cccnc1)c1ccc(Br)s1	inactive
Cc1cc(C)c2nc3c(c([C@H](O)[C@@H]4CCCCN4)c2c1)CC/C3=C/c1ccc(Cl)cc1	inactive
COC(=O)c1cn(CC(=O)NCc2cccs2)c2ccccc12	inactive
O=C(CCC(=O)N1CCN(S(=O)(=O)c2ccccc2)CC1)NC1CCCc2ccccc21 (stereo not given)	inactive
Cc1cccc(-n2c(N)c(C(=O)N3CCN(C)CC3)sc2=S)c1	inactive
COCCn1c(C)cc(C(=O)CSc2ncnc3sc4c(c23)CCC4)c1C	inactive
CC(NCCO)C(=O)C12CC3CC(CC(C3)C1)C2 (stereo not given)	36 nM (active)
Cc1ccc(Oc2nc3ccccc3n3c(C)nnc23)cc1	inactive
Cc1ccccc1CSc1nnc(-c2ccccn2)n1N	inactive
NC(=NC(=O)c1ccccc1)C1=C(O)CCC1=O	inactive
Cc1cc2ccccc2n2c(SCC(=O)N3CCN(C(=O)c4ccco4)CC3)nnc12	inactive

Structure (SMILES)	max dye-equivalent concentration
CCOc1ccc2[nH]c(=O)c(CN(Cc3nnnn3Cc3ccccc3)CC3CCCO3)cc2c1 (stereo not given)	120 nM (active)
N#CC(C(=O)c1ccc(S(=O)(=O)N2CCCCCC2)cc1)c1nc2ccccc2[nH]1 (stereo not given)	24 nM (active)
CCN1C(=O)/C(=C2\SC(N3CCCCC3)=NC2=O)c2ccccc21	18 nM (active)
CCOc1ccc(CCNC(=O)C2CCN(c3ccc(N4CCOCC4)nn3)CC2)cc1OCC	410 nM (active)
CCCCCn1c(SCCC(C)C)nc2c1c(=O)[nH]c(=O)n2C	inactive
COc1ccc(OC)c(NC(=O)CSc2nc3cccnc3n2C)c1	inactive
O=C(NCc1ccccn1)c1c(O)c2c([nH]c1=O)CCCC2	inactive
Cc1[nH]c(N)nc(=S)c1CCCNc1ccccc1	inactive
CC(C)CCNC(=O)CN(C(=O)Cn1nnc(-c2ccc(F)cc2)n1)C1CCCC1	inactive
O=C(c1ccco1)N1CCN(C(=O)C2CC(c3ccc(Cl)c(Cl)c3)=NO2)CC1 (stereo not given)	inactive
CCc1ccccc1NC1c2ccccc2C(=O)N1c1cccnc1 (stereo not given)	inactive
CCCOc1ccccc1-c1nc(SCCC(=O)O)n[nH]1	inactive
CCCn1c(=O)c2[nH]c(-c3ccc(OCC(=O)NCCN)cc3)nc2n(CCC)c1=O	inactive
Clc1ccc(Cc2nn3c(-c4ccncc4)nnc3s2)cc1	inactive
CCc1nnc(NC(=O)CSc2nnc(Cc3ccccc3)n2-c2ccc(OC)cc2)s1	inactive
CCc1cc(Br)ccc1NC(=O)C1CCCO1 (stereo not given)	inactive
CS(=O)(=O)N1CCC[C@@]2(CCN(c3ccncc3)C2)C1	inactive
CO[C@@H]1/C=C\O[C@]2(C)Oc3c(C)c(O)c4c(O)c(c(CN(C)C)c(O)c4c3C2=O)NC(=O)/C(C)=C\C=C[C@@H](C)[C@@H](O)[C@H](C)[C@@H](O)[C@H](C)[C@H](OC(C)=O)[C@@H]1C	inactive
O=C(CNS(=O)(=O)c1ccc(Br)s1)NCc1ccc2c(c1)OCO2	inactive
CC1(C)CCCC2=C1CC1C(=O)N(c3ccccc3)C(=O)C1C2 (stereo not given)	inactive
COc1ccc(CNC(=O)c2cc3c(=O)n4ccccc4nc3n(CC3CCCO3)c2=N)cc1 (stereo not given)	270 nM (active)
COc1ccc(-n2nnnc2SCC(=O)c2ccc(OC)c(OC)c2)cc1	inactive
CCOC(=O)c1ccc(NC(=O)CS(=O)(=O)c2cn(CC)c3ccccc23)cc1	inactive
O=c1oc2c(CN3CCCCC3)c(O)ccc2c2c1CCCCC2	12000 nM (active)

Structure (SMILES)	max dye-equivalent concentration
N#Cc1c2c(c(N3CCN(CCO)CC3)n3c1nc1ccccc13)CCCC2	26 nM (active)
CCc1ccc(NC(=O)CSc2nc3ccccc3c(=O)n2CCN2CCOCC2)cc1	inactive
O=C(NCc1ccc(Cl)cc1)c1cc2c(nc3sccn32)s1	inactive
CS(=O)(=O)N(Cc1nc2sc3c(c2c(=O)[nH]1)CCCC3)C1CCCCC1	34 nM (active)
CN1CCc2c(sc3c2c(NCc2ccco2)nc2nnnn23)C1	380 nM (active)
Cc1ccccc1NC(=O)c1cc(S(=O)(=O)N2CCOCC2)cs1	inactive
CCc1c(C)nc(N)n2c(SCC(=O)N3CCN(c4ccccc4)CC3)nnc12	inactive
COc1ccc(/C(O)=C2/C(=O)C(=O)N(CCCN(C)C)C2c2ccccc2)cc1OC (stereo not given)	inactive
COc1ccc(S(=O)(=O)N2CCCCC2)cc1Br	inactive
COCCn1c(=O)c(-c2cccs2)nc2cnc(N3CCN(C)CC3)nc21	14 nM (active)
CCOC(=O)N1CCN(C(=O)CSc2nnc(-c3c[nH]c4ccccc34)n2CCOC)CC1	inactive
COc1ccc(CCNC(=O)C2CCN(c3nn4c(=O)cc(C)nc4s3)CC2)cc1OC	inactive
CC(=O)C1=C(O)C(=O)N(c2ccc(S(N)(=O)=O)cc2)C1c1ccccc1F (stereo not given)	21 nM (active)
CCCCC(CCC(=O)Nc1ccc(C(=O)OCC)cc1)C(=O)O (stereo not given)	inactive
O=C(c1ccco1)N1CCC[C@@]2(CCN(c3ccccc3)C2)C1	inactive
Cc1ccc2nc(S(=O)(=O)O)[nH]c2c1	inactive
COc1ccc(-n2c(SCC(=O)NCc3cccs3)nnc2-c2ccoc2C)cc1	23 nM (active)
COc1c(C)cccc1C(=O)Nc1cc(Cl)ccc1N1CCOCC1	inactive
Cc1nc(NC(=O)C23CCC(C)(C(=O)O2)C3(C)C)sc1C (stereo not given)	inactive
CCOc1cc(N2CCOCC2)c(OCC)cc1NC(=O)COc1cccc2cccnc12	16 nM (active)
CCOC(=O)c1cnc(-n2nc(C)cc2C)nc1-n1nc(C)cc1C	inactive
Cc1nc(SCC(=O)Nc2cc(C)on2)c2c(C)c(C)sc2n1	inactive
